In the library only some 2.4% were active in any assay of this set; here they are far more common.
D2 PAM-1: positive allosteric modulators of human D2 dopamine receptor | potentiation, % (no concentration beside the values) | AID 624464 | P14416 | DiscoveRx D2 beta-arrestin cells, luminescence, 90 min; 100% = 57 uM dopamine signal | hit rate 0.23% among 360,000; in the data active means potentiation above about 50%
Target sequence (P14416 whole entry, looked up): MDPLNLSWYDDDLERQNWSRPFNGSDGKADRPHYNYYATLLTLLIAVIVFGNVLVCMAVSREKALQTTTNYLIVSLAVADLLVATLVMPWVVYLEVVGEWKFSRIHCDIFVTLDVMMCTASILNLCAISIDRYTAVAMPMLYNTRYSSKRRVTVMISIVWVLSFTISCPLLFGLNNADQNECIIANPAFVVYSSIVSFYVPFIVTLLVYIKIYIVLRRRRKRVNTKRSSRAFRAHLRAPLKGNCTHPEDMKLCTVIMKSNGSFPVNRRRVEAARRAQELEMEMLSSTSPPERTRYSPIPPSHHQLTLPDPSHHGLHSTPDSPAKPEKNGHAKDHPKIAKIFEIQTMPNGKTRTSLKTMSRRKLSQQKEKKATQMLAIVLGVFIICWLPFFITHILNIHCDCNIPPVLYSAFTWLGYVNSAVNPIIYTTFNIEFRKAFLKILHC
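D2 cells co-treated with compound plus 50 nM dopamine (EC20) for 90 min at 37 deg C to detect potentiation. Beta-arrestin recruitment was read as enzyme-fragment luminescence after 1 h at ambient temperature. Full response was set by 57 uM dopamine.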
D2 antagonist: antagonists of human D2 dopamine receptor; P14416; HEK293 TREx D2 cells, calcium flux, dopamine EC80; inhibition, % at 10 µM; hit rate 2% among 340,000; AID 485344; in the data active means inhibition above about 30%; inactive means below that, where a call was filed; further: 0% is about no effect
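In this primary screen, negative modulation is detected by tracking calcium flux after an EC80 dopamine challenge in inducible HEK293 T-REx D2 cells preexposed to test compound for 180 s.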
D2 ag-1: agonists of human D2 dopamine receptor. P14416. HEK293 T-REx D2 cells, calcium flux agonist mode. activation, % at 2 µM. hit rate 0.53% among 340,000. AID 485358;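 active means activation over 3 SD above normal in the single-dose calcium agonist read, cut at about 30% in these data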; further: 0% is about no effect
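In this primary screen, compounds producing a positive calcium signal within 180 s of addition to tetracycline-induced, force-coupled HEK293 Trex D2 cells are flagged; cells are dye-loaded with a no-wash calcium kit beforehand.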
D2 PAM-2: positively modulates the human D2 dopamine receptor allosterically; AID 485347; HEK293 T-REx D2, calcium flux, EC20 dopamine potentiation; hit rate 0.34% among 340,000; P14416; potentiation, % at 10 µM;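 active means potentiation over 3 SD above the plate norm, cut at about 30% in these data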; further: 0% is about no effect
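Tetracycline-induced HEK293 T-REx cells force-coupled to calcium signalling expressed D2; compounds were pin-added after a 10 s baseline, read kinetically 180 s, then an EC20 dopamine challenge followed with a further 180 s calcium read.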
D2 ag-2: human D2 receptor agonism in beta-arrestin assay | P14416 | DiscoveRx PathHunter D2 beta-arrestin, luminescence, 90 min; 100% = 57 uM dopamine signal | activation, % (concentration not given with the values) | hit rate 0.084% among 360,000 | AID 624465; in the data active means activation above about 40%
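DiscoveRx PathHunter D2 beta-arrestin cells (2,100/well) attached overnight, then compound-stimulated 90 min at 37 C in HBSS/10 mM HEPES/0.1% Tween-20 buffer; beta-galactosidase complementation read by luminescence after 1 h at ambient temperature. Dopamine 57 uM final (EC100) as control.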
* marks the source's active call; other numbers are inactive results.

CC(=O)Nc1sc2c(c1CN1CCN(c3ccccn3)CC1)CCCC2 was read as D2 PAM-1 -30.7, D2 antagonist -9.7, D2 ag-1 16.1, D2 PAM-2 -24.1 and D2 ag-2 -2.6.
`Cc1cc(C)c(NC(=O)CSCc2c(C)noc2C)c(C)c1` gave D2 PAM-1 -11.6, D2 antagonist 49.1*, D2 ag-1 0.3, D2 PAM-2 6.5 and D2 ag-2 -3.2.
`O=C(CCC1CCCCC1)Nc1nccs1` gave D2 PAM-1 -14.2, D2 antagonist 42.6*, D2 ag-1 -0.1, D2 PAM-2 -4.8 and D2 ag-2 0.4.
COc1ccc(C)cc1NC(=O)C(NCC(O)c1ccccc1)c1ccccc1 (centres undefined) was read as D2 PAM-1 -7.0, D2 antagonist 33.5*, D2 ag-1 0.2, D2 PAM-2 -14.5 and D2 ag-2 -2.9.
Screening CC(C)CNC(=O)NC(=O)COc1ncnc2sccc12 returned D2 PAM-1 0.8, D2 antagonist 37.2*, D2 ag-1 -0.2, D2 PAM-2 6.0 and D2 ag-2 -1.7.
Screening COc1ccc(OC)c(S(=O)(=O)Nc2cccc3c(O)cccc23)c1 returned D2 PAM-1 1.4 and D2 ag-2 1.9.
CCOc1cc(CNCc2ccccc2)ccc1OCc1ccc(Cl)cc1 was read as D2 PAM-1 -10.8 and D2 ag-2 -9.2.
`Cc1cc(N2CCCC2)nc(-c2ccccc2O)n1` gave D2 PAM-1 -12.5, D2 antagonist 7.8, D2 ag-1 0.2, D2 PAM-2 2.8 and D2 ag-2 -3.2.
For O=C(COC(=O)c1ccc(Cl)c(S(=O)(=O)N2CCCCC2)c1)NCC1CCCCC1 the results were D2 PAM-1 -1.6, D2 antagonist 43.8*, D2 ag-1 -0.8, D2 PAM-2 -7.3 and D2 ag-2 -1.4.
Screening N/C(=N\OC(=O)c1ccc2c(c1)OCO2)c1cccnc1 returned D2 PAM-1 79.1*, D2 antagonist -4.9, D2 ag-1 -0.2, D2 PAM-2 -5.4 and D2 ag-2 inconclusive.
Screening Cc1ccc(C)c(OCC(=O)N(Cc2nnc(-c3ccccc3Cl)o2)C2CC2)c1 returned D2 PAM-1 -2.4, D2 antagonist 33.4*, D2 ag-1 1.9, D2 PAM-2 0.6 and D2 ag-2 -1.7.
`CCCNS(=O)(=O)c1cc(-c2nnc3c4ccccc4c(C)nn23)ccc1OC` gave D2 ag-1 -0.4.
For COc1ccc(OCC(=O)Nc2ccccc2C(=O)N2CCOCC2)cc1 the results were D2 PAM-1 -5.2, D2 antagonist -14.6, D2 ag-1 -0.6, D2 PAM-2 35.7* and D2 ag-2 -4.9.
Cc1ccc(C)c(NC(=O)CN(C)C(=O)c2ccc3c(=O)n4c(nc3c2)CCC4)c1 was read as D2 PAM-1 -29.4, D2 antagonist 32.7*, D2 ag-1 0.4, D2 PAM-2 -26.8 and D2 ag-2 -1.3.
C=CCc1ccc(OCC(O)CN2CCC(Cc3ccccc3)CC2)c(OC)c1 (centres undefined) was read as D2 PAM-1 -8.2, D2 antagonist 41.2*, D2 ag-1 26.4, D2 PAM-2 -23.3 and D2 ag-2 0.5.
Screening CC(C)c1ccc(Nc2ncnc3c2c(-c2ccccc2)cn3-c2ccccc2)cc1 returned D2 ag-1 -0.2 and D2 PAM-2 1.3.
Screening CC(=O)NC1CC2CCCC(C1)N2Cc1ccc(C)cc1 (centres undefined) returned D2 PAM-1 -67.4, D2 antagonist 53.8*, D2 ag-1 0.4, D2 PAM-2 -25.9 and D2 ag-2 -3.6.
Screening Cc1cccc(Nc2nc(N3CCOCC3)nc(N3CCOCC3)n2)c1 returned D2 PAM-1 -8.2, D2 antagonist 7.1, D2 ag-1 0.4, D2 PAM-2 5.1 and D2 ag-2 -1.7.
Screening Cc1ccc(CNC(=O)c2c(-c3ccccc3F)noc2C)o1 returned D2 ag-1 0.4 and D2 PAM-2 11.1.
CCOC(=O)c1ccc(N2C(=O)c3[nH]nc(-c4ccccc4)c3C2c2ccc(CC)cc2)cc1 (centres undefined) was read as D2 ag-1 2.1 and D2 PAM-2 21.7.

Screening data deposited in PubChem BioAssay by National Center for Advancing Translational Sciences (NCATS).
